Source: PubChem
FAS-TE inh: inhibitors of human fatty acid synthase thioesterase domain | recombinant FAS-TE, OMFH fluorogenic substrate, fluorescence endpoint | inhibition, % at 15 µM | 360,000 tested, 0.67% active | AID 602261;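 active means compounds whose normalised, plate-corrected inhibition of enzyme fluorescence in the single-dose primary screen is 50% or more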;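 further: 0% = DMSO with enzyme and 100% = substrate without enzyme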
Target sequence (P49327 whole entry, looked up, the tested form may be a part): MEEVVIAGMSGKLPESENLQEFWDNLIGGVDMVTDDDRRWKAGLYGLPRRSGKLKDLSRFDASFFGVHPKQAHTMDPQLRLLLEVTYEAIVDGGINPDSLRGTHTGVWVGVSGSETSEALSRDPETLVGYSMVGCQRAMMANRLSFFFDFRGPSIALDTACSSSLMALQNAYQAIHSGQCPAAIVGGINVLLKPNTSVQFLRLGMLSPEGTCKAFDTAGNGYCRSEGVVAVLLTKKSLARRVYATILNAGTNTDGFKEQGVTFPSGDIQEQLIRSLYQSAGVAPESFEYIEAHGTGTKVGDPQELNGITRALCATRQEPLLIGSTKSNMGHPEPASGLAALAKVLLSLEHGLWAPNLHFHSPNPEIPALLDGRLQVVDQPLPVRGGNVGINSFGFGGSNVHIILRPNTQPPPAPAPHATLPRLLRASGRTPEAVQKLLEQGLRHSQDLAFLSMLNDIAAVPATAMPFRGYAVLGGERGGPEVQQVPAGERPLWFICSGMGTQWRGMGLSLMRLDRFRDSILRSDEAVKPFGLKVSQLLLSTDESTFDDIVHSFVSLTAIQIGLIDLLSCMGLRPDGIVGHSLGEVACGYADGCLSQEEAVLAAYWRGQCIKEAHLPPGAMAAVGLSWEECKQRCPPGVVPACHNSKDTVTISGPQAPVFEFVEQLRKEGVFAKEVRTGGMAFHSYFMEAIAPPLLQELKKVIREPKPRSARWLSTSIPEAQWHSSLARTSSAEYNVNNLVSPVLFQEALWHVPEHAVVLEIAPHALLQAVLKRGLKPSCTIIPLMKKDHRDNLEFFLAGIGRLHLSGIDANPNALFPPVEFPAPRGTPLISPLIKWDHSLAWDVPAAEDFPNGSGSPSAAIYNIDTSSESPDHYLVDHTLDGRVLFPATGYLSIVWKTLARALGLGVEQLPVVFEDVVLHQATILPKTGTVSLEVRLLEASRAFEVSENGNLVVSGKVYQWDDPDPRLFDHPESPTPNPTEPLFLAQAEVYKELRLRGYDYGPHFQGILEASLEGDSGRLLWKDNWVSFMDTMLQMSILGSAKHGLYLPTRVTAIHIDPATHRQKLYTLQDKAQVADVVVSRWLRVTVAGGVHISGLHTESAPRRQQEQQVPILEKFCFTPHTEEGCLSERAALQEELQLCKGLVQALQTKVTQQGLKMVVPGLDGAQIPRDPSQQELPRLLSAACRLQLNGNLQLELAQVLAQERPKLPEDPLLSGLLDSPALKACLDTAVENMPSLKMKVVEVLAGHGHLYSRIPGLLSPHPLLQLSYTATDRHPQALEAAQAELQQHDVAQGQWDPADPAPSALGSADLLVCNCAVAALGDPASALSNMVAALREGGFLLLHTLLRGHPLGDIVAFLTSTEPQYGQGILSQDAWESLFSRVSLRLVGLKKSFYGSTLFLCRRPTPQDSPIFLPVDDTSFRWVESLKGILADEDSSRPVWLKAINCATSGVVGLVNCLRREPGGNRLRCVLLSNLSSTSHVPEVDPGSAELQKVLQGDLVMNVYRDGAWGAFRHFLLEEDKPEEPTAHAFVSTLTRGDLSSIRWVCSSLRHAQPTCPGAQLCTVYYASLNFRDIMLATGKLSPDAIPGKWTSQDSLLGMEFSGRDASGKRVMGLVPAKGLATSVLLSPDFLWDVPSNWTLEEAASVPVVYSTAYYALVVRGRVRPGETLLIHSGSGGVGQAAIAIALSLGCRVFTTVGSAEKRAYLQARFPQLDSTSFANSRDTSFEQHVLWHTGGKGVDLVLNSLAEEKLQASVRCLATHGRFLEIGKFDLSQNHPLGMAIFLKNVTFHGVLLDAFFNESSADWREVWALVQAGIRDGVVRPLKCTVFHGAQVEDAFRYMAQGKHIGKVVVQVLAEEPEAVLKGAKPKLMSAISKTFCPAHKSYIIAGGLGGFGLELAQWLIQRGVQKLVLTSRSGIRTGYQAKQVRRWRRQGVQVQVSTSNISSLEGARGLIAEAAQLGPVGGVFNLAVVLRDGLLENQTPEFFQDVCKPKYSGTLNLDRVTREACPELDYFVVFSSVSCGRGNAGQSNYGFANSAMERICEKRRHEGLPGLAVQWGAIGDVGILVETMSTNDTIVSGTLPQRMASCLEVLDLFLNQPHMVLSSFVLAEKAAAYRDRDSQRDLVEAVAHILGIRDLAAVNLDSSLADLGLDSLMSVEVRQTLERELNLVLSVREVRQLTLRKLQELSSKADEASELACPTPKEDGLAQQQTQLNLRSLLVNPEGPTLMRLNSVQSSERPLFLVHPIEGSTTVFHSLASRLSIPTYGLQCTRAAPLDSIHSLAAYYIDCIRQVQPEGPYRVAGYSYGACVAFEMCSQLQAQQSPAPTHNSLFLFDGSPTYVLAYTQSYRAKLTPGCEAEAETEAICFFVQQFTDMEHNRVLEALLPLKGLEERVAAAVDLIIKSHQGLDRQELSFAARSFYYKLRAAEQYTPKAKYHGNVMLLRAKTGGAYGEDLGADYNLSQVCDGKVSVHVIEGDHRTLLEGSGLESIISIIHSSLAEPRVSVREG
p-CIP stab down: lowers stability of the mouse p/CIP coactivator protein. Q05BA5. F442A p/CIP-EGFP cells, EGFP fluorescence, 16 h. decrease of EGFP signal, % at 10 µM. 290,000 tested, 0.01% active;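 active means EGFP signal decrease of at least 30% at 10 µM or well 3 SD below plate mean, unless failing retest; inactive means the rest, including hits failing retest or dose response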
beta cell repl: inducers of beta-cell replication in MIN6 cells. 330,000 tested, 0.29% active. AID 2380. MIN6 cells proliferation, ATPlite luminescence, 48 h; cells starved in 0.2% serum; 100% = growth in 10% serum. proliferation, % at 10 µM;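 active means compounds whose signal lies at least 3.5 SD above the mean of all wells on their plate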;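 further: 0% = DMSO-treated cells in low-serum medium and 100% = 10% serum control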
GRIN3A LBD mod: modulators (binders) of human NR3A ligand-binding domain; Tm shift relative to glycine control, % at 25 µM; NR3A LBD differential scanning fluorimetry, Tm shift; 0% = protein alone, 100% = glycine-bound protein; 340,000 tested, 2.5% active;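 active means melting temperature shift of at least 10% of the positive control shift, at one fixed dose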
MPTP block: blocks calcium-induced mitochondrial swelling; 360,000 tested, 1.4% active; isolated mouse mitochondria, Ca2+ swelling absorbance, 30 min; AID 602449; inhibition, % at 10 µM;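 active means inhibition of 50% or more, scaled per plate between neutral and stimulator controls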;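 further: 0% = DMSO wells given calcium and 100% = 1 mM EGTA wells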
MPTP counter: Rhodamine 123 counter-screen of mitochondrial pore hits; shares compounds with MPTP block; isolated mitochondria, membrane potential, Rhodamine 123 fluorescence; inhibition, % at 10 µM; 5,000 tested, 78% active; in the data active means inhibition above about 22%;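 further: 0% = DMSO vehicle and 100% = positive control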
MPTP abs DR: MPTP inhibition, dose response swelling confirmation | 780 tested, 58% active | IC50, µM | isolated mitochondria swelling, absorbance | shares compounds with MPTP block; in the data active means IC50 below about 20 µM
MPTP counter DR: MPTP inhibitor counter-screen activity, dose response | shares compounds with MPTP block | isolated mitochondria counterscreen, fluorescence read-out | IC50, µM | 780 tested, 49% active; in the data active means IC50 below about 80 µM
Starred values were filed as active, the others as inactive; i = inactive; nt = not tested or not shown. Only some compounds are listed: those with a hit (about 4.1% of all), similar ones and a draw of the others.

SMILES	FAS-TE inh	p-CIP stab down	beta cell repl	GRIN3A LBD mod	MPTP block	MPTP counter	others
COC(=O)c1c(C)[nH]c(C(=O)CSc2nnnn2-c2ccccc2)c1C	-2.7	0.3	-1.6	0.9	3.5	nt
CC(=O)N1CCc2c(sc(NC(=O)c3ccc([N+](=O)[O-])o3)c2C(N)=O)C1	36.9	nt	nt	nt	3.1	nt
CC(CNC(=S)Nc1cc(F)cc(F)c1)CSc1ccc(Cl)cc1 (stereo not given)	28.8	-11.5	-5.8	10.4*	97.1*	88.8*
Cc1ccc(O)c(-c2cc3ccccc3[nH]2)c1	11.3	6.5	-4.5	22.1*	53.0*	48.9*
O=C(Nc1ccc(Br)c(C(F)(F)F)c1)c1ccccc1	42.2	-7.4	0.0	7.6	99.7*	89.2*
O=C(C[C@H]1CC[C@@H]2[C@H](COC[C@@H](O)CN2Cc2cccc(F)c2)O1)NCC1CCCCC1	nt	nt	nt	nt	0.1	nt
CC(C)(C)C(=O)Nc1ccccc1C(=O)NCCC(=O)Nc1ccccc1	-7.2	nt	0.0	5.3	0.3	nt
CC(=O)c1cccc(NC(=O)C2Cc3c(-c4cccc(F)c4)ccnc3O2)c1 (stereo not given)	15.4	nt	nt	nt	2.0	nt
Clc1ccc(NC2(c3nnnn3C3CCCCC3)CCCCC2)cc1	25.1	-16.8	-0.8	-7.6	91.3*	91.4*
Cc1cccc(/C=N\NC(=O)c2ccc(Cl)cc2)c1O	14.9	-2.8	-4.9	10.1*	73.5*	80.2*
CC1CC(C)CN(Cc2nc(N)nc(Nc3ccc4ccccc4c3)n2)C1 (stereo not given)	3.5	-2.4	-3.7	-2.1	62.6*	-11.4	MPTP abs DR=>100;MPTP counter DR=>80
O=C(NC1CCCCCCC1)c1ccccc1O	-0.2	5.4	-0.3	-0.4	-0.3	nt
CCOC(=O)CC1(C)Oc2ccccc2N1S(=O)(=O)c1ccc(C)cc1 (stereo not given)	nt	nt	nt	nt	1.0	nt
CN1CCN(/N=C/c2c3ccccc3c(Cl)c3ccccc23)CC1	5.9	-4.3	-6.4	1.0	90.6*	-21.3
O=S(=O)(c1cc(C(F)(F)F)ccc1Cl)N1CCN(c2ncnc3ccccc23)CC1	23.8	nt	-5.9	-1.6	93.4*	104.8*
CCOc1ccccc1CNC(=O)C1CCN(S(=O)(=O)N2CCC(C)CC2)CC1	-7.3	nt	nt	nt	-1.1	nt
Cc1ccc(-c2cc(C(=O)Nc3ccc(S(=O)(=O)N4CC(C)OC(C)C4)cc3)[nH]n2)c(O)c1 (stereo not given)	-2.9	1.0	-0.9	29.9*	51.3*	69.4*
O=[N+]([O-])c1cc(/C=N/N/C(=N/c2ccccn2)c2ccccn2)ccc1O	3.0	-11.0	-2.5	-5.4	78.0*	8.3
O=C(Nc1cccc(Cl)c1)NC1(C(=O)NCc2cccs2)CCCCC1	-5.9	-7.0	-4.5	0.9	81.0*	73.5*
C=CCOc1ccc(CN(C)CC(=O)Nc2ccccc2[N+](=O)[O-])cc1	30.9	-4.6	-3.8	-2.1	0.3	nt
CO[C@H]1CN(C)C(=O)c2cc(NC(=O)C3CCCC3)ccc2OC[C@@H](C)NC[C@H]1C	nt	nt	nt	nt	1.0	nt
Cc1ccc(NC(=O)Nc2ccc(Cl)cc2)c(Br)c1	-1.8	-8.5	-1.0	35.1*	101.5*	92.3*
O=C(CCN1C(=O)/C(=C/c2ccccc2)SC1=S)NCCCN1CCOCC1	-1.0	-6.3	-0.9	-3.4	73.6*	3.7	MPTP abs DR=i;MPTP counter DR=63*
CN(C)C(=O)Nc1ccccc1CC[N+](=O)[O-]	-3.0	2.6	-2.4	-1.3	-0.6	nt
Cc1csc(NC(=O)Nc2ccc(Cl)cc2)n1	0.2	-8.3	-3.0	20.6*	73.6*	69.2*
SMILES	FAS-TE inh	p-CIP stab down	beta cell repl	GRIN3A LBD mod	MPTP block	MPTP counter	others
O=C(Nc1cccc(Cl)c1)OCCN1CCN(Cc2ccccc2)CCC1=O	3.5	0.4	-2.7	-2.5	93.3*	89.2*
COc1cccc(Nc2nc3ccccc3nc2NS(=O)(=O)c2cccs2)c1	2.9	-10.5	-5.4	21.1*	58.4*	70.6*
C=C(C)[C@@H]1CC=C(CN2CCC(N3CCC(C(=O)N4CCCC4)CC3)CC2)CC1	-5.3	-5.7	-5.6	-2.1	83.2*	46.8*
CCCNC(=O)c1cc(C2CCCN(C(=O)c3ccc4ccccc4c3)C2)on1 (stereo not given)	-3.2	nt	nt	nt	0.1	nt
O=S(=O)(c1ccc(NC(=S)NCc2ccco2)cc1)N1CCCCC1	9.0	-3.2	3.1	1.5	78.6*	92.1*
Cc1ccc(NC(=S)NCCSc2ccc(Cl)cc2)cc1	25.4	2.5	-6.8	18.3*	99.8*	99.4*
Fc1ccc(-c2nc3ccc(Br)cn3c2Cc2ccsc2)cc1	-9.7	nt	nt	nt	-2.5	nt
C=CCNc1ncnc2c1ncn2[C@H]1CN(CCOC)C[C@@H](CO)O1	-9.6	nt	nt	nt	-2.3	nt
CCOc1cc(CNCCO)cc(Br)c1OCc1ccccc1	-1.1	4.0	-3.6	0.7	88.8*	4.9	MPTP abs DR=5.5*;MPTP counter DR=19.1*
O=C(O)c1ccccc1C(=O)Nc1nc(-c2ccc3ccccc3c2)cs1	0.1	-5.6	-2.0	-9.1	0.8	nt
Cc1ccc(OCc2cc(C(=O)NC3CCCCC3)no2)cn1	-2.6	-13.4	-4.8	-0.4	4.3	nt
Cc1ccc2nc(/C(C#N)=C\c3cc(O)ccc3[N+](=O)[O-])[nH]c2c1	7.5	-0.1	-3.6	-9.1	-1.8	nt
CCN(CC)CCNc1ccc(CO)c2sc3ccccc3c(=O)c12	-1.0	-4.3	-7.9	-0.8	59.7*	-6.4
CCCCOc1ncnc2c1[nH]c1ccc(F)cc12	-4.3	-13.6	-4.4	0.5	94.8*	84.3*
CC1(C)CC2CC(C)(CN2S(=O)(=O)c2ccc(C(=O)Nc3cccc(S(=O)(=O)N4CCOCC4)c3)cc2)C1 (stereo not given)	47.9	-32.4	0.0	-6.8	17.0	nt
O=C(NCCCn1ccnc1)Nc1ccc(Cl)cc1	-3.2	10.4	4.2	-0.3	17.8	nt
CSc1ccccc1OC1CCN(Cc2ccccc2)CC1	1.3	-11.7	-2.2	1.9	54.2*	-0.3	MPTP abs DR=i;MPTP counter DR=62.8*
O=C(CN(c1ccc(Br)cc1)S(=O)(=O)c1ccc(Cl)c([N+](=O)[O-])c1)NCCc1ccccc1	1.7	-8.9	-4.9	-10.3	5.9	nt
COC(=O)C1=CN(c2ccc3c(c2)OCO3)C(N)=C(C#N)C1c1cccc(F)c1 (stereo not given)	nt	nt	nt	nt	0.9	nt
COc1ccc(-c2cc3c(=O)n(CC(=O)NCCCN4CCC(Cc5ccccc5)CC4)ncn3n2)cc1	3.7	-14.5	-6.9	-2.8	85.3*	18.0
